Assay results taken from PubChem BioAssay AID1159580 (chemical genetic matrix, 2015).
About 2,000 (36%) of roughly 5,500 compounds were called active. About 18% were inconclusive and are not listed. Rule as the data show it: active = normalized growth mostly below about 0.91 (no sharp cut-off); inconclusive = no clear call, values can overlap the other calls; inactive = mostly above about 0.92. Some of the results follow.

Assay: chemical genetic growth profiling, strain panel (AID 1159580);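 also: tested at 20 µM; growth read once vehicle control cultures reached saturation at 30 °C; 1 = growth at the plate median or of vehicle wells; lower values mean less growth of the strain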
Details: growth OD

Measured: normalized growth

COc1cc(OC)c2c(OC)c(-c3ccc4c(c3)OCO4)c(=O)oc2c1
inactive: S. cerevisiae deletion strains, locus YJR075W, strain HOC1, hits give low values 0.972 | S. cerevisiae deletion strains, locus YKL009W, strain mrt4, hits give low values 1 | S. cerevisiae deletion strains, locus YKL068W, hits give low values 0.984 | S. cerevisiae deletion strains, locus YKL085W, strain MDH1 (second series), hits give low values 0.99 | S. cerevisiae deletion strains, locus YKL085W, strain MDH1, hits give low values 0.99 | S. cerevisiae deletion strains, locus YKL160W, strain elf1, hits give low values 0.931 | S. cerevisiae deletion strains, locus YKL190W, strain CNB1, hits give low values 0.984 | S. cerevisiae deletion strains, locus YKR001C, strain vps1, hits give low values 0.927 | S. cerevisiae deletion strains, locus YKR026C, strain gcn3, hits give low values 0.992 | S. cerevisiae deletion strains, locus YKR091W, strain srl3, hits give low values 0.978 | S. cerevisiae deletion strains, locus YLL001W, strain dnm1, hits give low values 0.97 | S. cerevisiae deletion strains, locus YLL026W, hits give low values 0.979 | S. cerevisiae deletion strains, locus YLL041C, strain sdh2, hits give low values 0.987 | S. cerevisiae deletion strains, locus YLR027C, strain aat2, hits give low values 0.934 | S. cerevisiae deletion strains, locus YLR039C, strain RIC1, hits give low values 0.865 | S. cerevisiae deletion strains, locus YLR058C, strain SHM2, hits give low values 0.99 | S. cerevisiae deletion strains, locus YLR102C, strain apc9, hits give low values 1 | S. cerevisiae deletion strains, locus YLR113W, strain HOG1, hits give low values 0.917 | S. cerevisiae deletion strains, locus YLR221C, strain rsa3, hits give low values 0.943 | S. cerevisiae deletion strains, locus YLR258W, strain gsy2, hits give low values 0.959 | S. cerevisiae deletion strains, locus YLR262C, strain YPT6, hits give low values 0.879 | S. cerevisiae deletion strains, locus YLR268W, strain sec22, hits give low values 0.946 | S. cerevisiae deletion strains, locus YLR330W, strain CHS5, hits give low values 0.991 | S. cerevisiae deletion strains, locus YLR342W, strain FKS1 (second series), hits give low values 0.952 | S. cerevisiae deletion strains, locus YLR342W, strain FKS1, hits give low values 0.957 | S. cerevisiae deletion strains, locus YLR357W, strain rsc2, hits give low values 0.997 | S. cerevisiae deletion strains, locus YLR370C, strain arc18, hits give low values 0.981 | S. cerevisiae deletion strains, locus YLR371W, strain rom2, hits give low values 0.984 | S. cerevisiae deletion strains, locus YLR384C, strain iki3, hits give low values 0.977 | S. cerevisiae deletion strains, locus YLR418C, strain cdc73, hits give low values 0.849 | S. cerevisiae deletion strains, locus YML016C, strain PPZ1, hits give low values 0.985 | S. cerevisiae deletion strains, locus YML032C, strain rad52, hits give low values 0.995 | S. cerevisiae deletion strains, locus YML120C, strain ndi1, hits give low values 0.998 | S. cerevisiae deletion strains, locus YML124C, strain tub3, hits give low values 0.986 | S. cerevisiae deletion strains, locus YMR058W, strain fet3, hits give low values 0.962 | S. cerevisiae deletion strains, locus YMR078C, strain ctf18, hits give low values 0.991 | S. cerevisiae deletion strains, locus YMR125W, strain sto1, hits give low values 1 | S. cerevisiae deletion strains, locus YMR129W, hits give low values 0.989 | S. cerevisiae deletion strains, locus YMR223W, strain ubp8, hits give low values 0.981 | S. cerevisiae deletion strains, locus YMR231W, strain pep5, hits give low values 0.973 | S. cerevisiae deletion strains, locus YMR263W, strain SAP30, hits give low values 0.966 | S. cerevisiae deletion strains, locus YMR307W, strain GAS1, hits give low values 0.905 | S. cerevisiae deletion strains, locus YNL067W, strain RPL9B, hits give low values 0.99 | S. cerevisiae deletion strains, locus YNL128W, strain TEP1, hits give low values 1 | S. cerevisiae deletion strains, locus YNL153C, strain GIM3, hits give low values 0.988 | S. cerevisiae deletion strains, locus YNL183C, strain NPR1, hits give low values 0.888 | S. cerevisiae deletion strains, locus YNL209W, strain ssb2, hits give low values 0.987 | S. cerevisiae deletion strains, locus YNL233W, strain BNI4, hits give low values 0.965 | S. cerevisiae deletion strains, locus YNL248C, strain rpa49, hits give low values 0.978 | S. cerevisiae deletion strains, locus YNL250W, strain rad50, hits give low values 0.997 | S. cerevisiae deletion strains, locus YNL271C, strain bni1, hits give low values 0.987 | S. cerevisiae deletion strains, locus YNL298W, strain CLA4, hits give low values 0.997 | S. cerevisiae deletion strains, locus YNL322C, strain KRE1 (second series), hits give low values 0.993 | S. cerevisiae deletion strains, locus YNL322C, strain KRE1, hits give low values 0.993 | S. cerevisiae deletion strains, locus YNR049C, strain mso1, hits give low values 0.992 | S. cerevisiae deletion strains, locus YNR052C, strain pop2, hits give low values 0.991 | S. cerevisiae deletion strains, locus YOL006C, strain TOP1, hits give low values 0.89 | S. cerevisiae deletion strains, locus YOL012C, strain htz1 0.711 | S. cerevisiae deletion strains, locus YOL147C, strain pex11, hits give low values 0.985 | S. cerevisiae deletion strains, locus YOR001W, strain rrp6, hits give low values 0.991 | S. cerevisiae deletion strains, locus YOR061W, strain CKA2, hits give low values 0.989 | S. cerevisiae deletion strains, locus YOR069W, strain VPS5, hits give low values 0.988 | S. cerevisiae deletion strains, locus YOR070C, strain gyp1, hits give low values 0.977 | S. cerevisiae deletion strains, locus YOR080W, strain dia2, hits give low values 0.989 | S. cerevisiae deletion strains, locus YOR083W, strain WHI5, hits give low values 0.937 | S. cerevisiae deletion strains, locus YOR106W, strain vam3, hits give low values 0.957 | S. cerevisiae deletion strains, locus YOR136W, strain idh2, hits give low values 0.99 | S. cerevisiae deletion strains, locus YOR144C, strain elg1, hits give low values 0.982 | S. cerevisiae deletion strains, locus YOR184W, strain ser1, hits give low values 0.891 | S. cerevisiae deletion strains, locus YOR231W, strain MKK1, hits give low values 0.943 | S. cerevisiae deletion strains, locus YOR265W, strain rbl2, hits give low values 0.981 | S. cerevisiae deletion strains, locus YOR270C, strain vph1, hits give low values 0.835 | S. cerevisiae deletion strains, locus YOR290C, strain snf2, hits give low values 0.932 | S. cerevisiae deletion strains, locus YOR316C, strain cot1, hits give low values 0.983 | S. cerevisiae deletion strains, locus YPL055C, strain LGE1, hits give low values 0.949 | S. cerevisiae deletion strains, locus YPL078C, strain atp4, hits give low values 0.945 | S. cerevisiae deletion strains, locus YPL106C, strain sse1, hits give low values 0.945 | S. cerevisiae deletion strains, locus YPL240C, strain hsp82, hits give low values 0.984 | S. cerevisiae deletion strains, locus YPL241C, strain CIN2, hits give low values 0.992 | S. cerevisiae deletion strains, locus YPL256C, strain CLN2, hits give low values 0.959 | S. cerevisiae deletion strains, locus YPR119W, strain clb2, hits give low values 0.97 | S. cerevisiae deletion strains, locus YPR141C, strain kar3, hits give low values 1 | S. cerevisiae deletion strains, locus YPR163C, strain tif3, hits give low values 0.969 | S. cerevisiae deletion strains, locus YPR167C, strain met16, hits give low values 0.989 | S. cerevisiae deletion strains, strain wtn01, hits give low values 0.968 | S. cerevisiae strains, strain wild type, hits give low values 0.982
active: S. cerevisiae deletion strains, locus YLR262C, strain YPT6 (second series), hits give low values 0.783 | S. cerevisiae deletion strains, locus YLR320W, strain mms22, hits give low values 0.867 | S. cerevisiae deletion strains, locus YMR205C, strain PFK2, hits give low values 0.866 | S. cerevisiae deletion strains, locus YNL071W, strain lat1, hits give low values 0.816 | S. cerevisiae deletion strains, locus YNL307C, strain MCK1, hits give low values 0.792 | S. cerevisiae deletion strains, locus YPL051W, strain arl3, hits give low values 0.899
